High-throughput results as filed in PubChem BioAssay.
TGFb SMAD3 inh: blocks TGF-b signaling; HepG2 CAGA-GFP TGF-b/SMAD3 reporter, GFP fluorescence, 18 h; TGF-beta stimulated, 500 pg/mL final; Potency, µM (series often up to 46.1 µM), for the others: top-dose activity, negative = inhibition, most hits filed as inhibitors; 1.2% of 410,000 active; further: on the % scale 0 is the no-effect control and ±100 the full control effect; nearly all actives have a fitted effect of over 65% in size
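Inhibition was scored as loss of TGF-beta-induced (500 pg/mL final, 18 hours, 37 degrees C) GFP in HEPG2 cells carrying a CAGA-GFP reporter, in DMEM with 1% FBS. Well GFP was summed per cell; Activity was normalised to unstimulated and stimulated DMSO wells, then concentration-response fitting.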
ATXN viability: reduces viability in counter-screen for ATXN expression inhibitors | S2 cells (HEK-293 line with an ATXN2-luciferase reporter) viability, CellTiter-Fluor protease fluorescence, 24 h | Potency, µM (highest dose often 56.7 µM), most hits filed as cytotoxic | 0.49% of 400,000 active | AID 651635; further: nearly all actives have a fitted effect of over 40% in size
GLP1R ag: activates the human GLP-1 receptor. P43220. HEK293 GLP-1R CRE-luciferase, luminescence, 4-6 h; cells express a hypersensitive GLP-1R form. Potency, µM (series often up to 45.6 µM), for inactives: at the highest dose activation, hits mostly activators. 0.007% of 380,000 active. AID 624172; further: % of control where 0% means no effect
Target sequence (P43220 whole entry, looked up): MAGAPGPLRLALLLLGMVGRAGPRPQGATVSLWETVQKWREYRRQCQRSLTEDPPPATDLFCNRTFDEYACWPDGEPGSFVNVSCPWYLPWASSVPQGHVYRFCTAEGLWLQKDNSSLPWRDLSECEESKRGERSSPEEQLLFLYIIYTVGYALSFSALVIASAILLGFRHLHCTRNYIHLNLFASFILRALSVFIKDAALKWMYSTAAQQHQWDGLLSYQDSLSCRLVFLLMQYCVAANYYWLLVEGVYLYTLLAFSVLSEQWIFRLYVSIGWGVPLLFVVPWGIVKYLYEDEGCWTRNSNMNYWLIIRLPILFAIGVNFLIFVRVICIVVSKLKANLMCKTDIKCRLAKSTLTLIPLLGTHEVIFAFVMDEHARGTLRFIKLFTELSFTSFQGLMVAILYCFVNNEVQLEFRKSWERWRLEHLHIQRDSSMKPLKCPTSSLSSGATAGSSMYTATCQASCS
GLP-1R inv ag: acts as inverse agonist at human GLP-1 receptor | P43220 | HEK293 GLP-1R CRE-luciferase, luminescence, 24 h; GLP-1R form is constitutively active | Potency, µM (top dose mostly 38.3 µM), for inactives: at the top dose activity change, negative = inhibition, hits mostly inhibitors | 1.6% of 410,000 active | AID 624417; further: on the % scale 0 is the no-effect control and ±100 the full control effect; nearly all actives have a fitted effect of over 55% in size
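Using stably transfected HEK293 (constitutively active GLP-1R, cAMP-luciferase reporter), compounds were incubated 24 hr and luciferase measured by luminescence.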
ATXN2 expr inh: reduces ATXN2 reporter expression in HEK-293 cells; HEK-293 ATXN2-luciferase reporter, luminescence, 24 h; Potency, µM (series often up to 57 µM), for inactives: at the top dose activity change, negative = inhibition, most hits filed as inhibitors; 0.72% of 360,000 active; AID 1745845; further: on the % scale 0 is the no-effect control and ±100 the full control effect; nearly all actives have a fitted effect of over 55% in size
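qHTS (up to 57 uM final) was run with 24 h compound exposure of reporter cells at 37 °C. Each well was multiplexed: SteadyGlo luminescence measured ATXN2-luciferase expression after a fluorogenic Gly-Phe-AFC viability readout (25 uM final).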
HepG2 tox: counter-screen for TGF-b inhibitors: cytotoxicity in HepG2 cells | HepG2 CAGA-GFP viability, ATP luminescence, 18 h | Potency, µM (series often up to 46.1 µM), without a hit: top-dose activity change, negative = cytotoxicity, actives largely listed as cytotoxic | 0.76% of 410,000 active | AID 588856
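CellTiter-Glo luminescence gave cytotoxicity after 18 hours at 37 degrees C. The cells were HepG2 CAGA-GFP in 1% FBS DMEM, stimulated with 500 pg/mL TGF-beta after compound addition. %Activity was normalised to no-cell wells (complete cell-killing) and DMSO (no toxicity), and curves were fitted and classified.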
An asterisk follows results filed as active; i = inactive; ? = inconclusive; / = not tested or not shown; ! = a repeat was not active; [ ] = remark or other dose. Only some compounds are listed: those with a hit (about 3.7% of all), similar ones and a draw of the others. The call rests on the fitted dose curve; in most records, active means well fitted curve in the direction sought with a large enough effect; inconclusive means small, poorly fitted or top-dose-only effect, or another doubt; inactive means no such curve, though single readings can be large; an effect the other way counts as inactive or inconclusive. Potency means the concentration at half of the fitted maximal effect.

SMILES	TGFb SMAD3 inh	ATXN viability	GLP1R ag	GLP-1R inv ag	ATXN2 expr inh	HepG2 tox
CCOC(=O)c1c(NC(=O)CSc2nncs2)sc(C)c1-c1ccccc1	11µM*	i	4%	?	-6%	0%
Cc1cccc(NC(=S)NC2CCSc3ccccc32)c1 (stereo not given)	?	i	22%	-44%	3%	-25%
CCC(C(=O)Nc1cc(C)ccc1C)n1c(=O)c(C(F)(F)F)nc2ccccc21 (stereo not given)	6%	i	/	18%	5%	0%
CCOC(=O)C1=C(Cc2ccc(Cl)cc2)C(=O)c2ccccc2C1=O	?	/	-11%	?	20µM*	11µM*
CC1(Cc2ccc(F)cc2)C(=O)Nc2ccc(-c3cccnc3)cc21 (stereo not given)	-6%	i	-4%	-19%	14%	-46%
Cc1ccc2nc(-c3ccc(C)c(NC(=O)COc4ccccc4Cl)c3)oc2c1	2%	/	/	/	/	-22%
COc1ccc(NC(=O)CN(C)C(=O)C(C)Sc2ccccc2)cc1 (stereo not given)	?	i	-1%	7%	3%	-11%
COc1cccc(-c2cc3c(c(OC)c2)OCCN(Cc2ccccc2O)C3)n1	/	i	/	/	/	/
CCN1CCCC1CNC(=O)c1ccc2c(c1)NC(=O)/C(=C\c1ccc(OC)c(OC)c1)S2 (stereo not given)	13µM*	/	25%	-26%	/	13µM*
O=C1CC(c2ccccc2)Cc2[nH]c(=O)c(C(=O)O)cc21 (stereo not given)	-11%	/	/	/	/	-8%
Cc1ccc(SC[C@H](C)CN2CC[C@H](O)CCC2=O)cc1	-3%	/	/	/	/	-14%
CC(C)(C)CC(C)(C)N=C1Nc2ccc(Cl)cc2NC12C[C@H]1CCC(=O)N3CC[C@@H](C2)[C@@H]13 (stereo not given in full)	?	/	/	/	/	10µM*
COc1cccc(NC(=O)/C(C#N)=C\c2cn(Cc3ccc(Cl)cc3)c3ccccc23)c1	11µM*	i	/	?	7%	-11%
Cc1nn(-c2ccccc2)c(Cl)c1/C=C/C(=O)c1ccccc1	?	i	-2%	?	27%	11µM*
COc1ccccc1N1CCN(Cc2ccc(OC)c(OC)c2OC)CC1	-14%	/	1%	0%	/	-22%
CCN(CCN(C)C)C(=O)C1CCN(S(=O)(=O)c2c(C)noc2/C=C/c2ccccc2F)CC1	?	?	4%	?	/	16µM*!
CC[C@H]1CN2CCc3cc(OC)c(OC)cc3[C@H]2C[C@@H]1C[C@@H]1NCCc2cc(OC)c(OC)cc21	/	/	-6%	/	0.27µM*	/
CCCCCCCC[n+]1cccc2c3ccccc3ccc21	1.4µM*	?	-1%	?	/	-10%
Cc1cc(/C=C2\Sc3ccccc3N2C)cc(C)[n+]1CC1CCCO1 (stereo not given)	31%	/	0%	?	1.2µM*	-17%
NC(=O)Nc1ccc(Nc2ccccc2)cc1	-26%	i	-6%	2%	/	-16%
COc1cc(Br)cc(/C=N/NC(=O)Cc2ccccc2)c1O	10µM*	/	3%	?	?	-66%
CCCCn1c(=N)n(CCOc2ccc(C)cc2)c2ccccc21	?	?	-8%	?	?	-97%
CCN1CCC(N[C@H]2C[C@@H](C(=O)NC)N(Cc3cccc4ccccc34)C2)CC1	/	i	/	/	/	/
O=C(CSc1ncnc2c1nnn2Cc1ccc(F)cc1)NC1CCCCC1	6%	i	-1%	-3%	-7%[11.3 µM]	0%
CCN(CC)CCCNc1nc2ccccc2c2[nH]c3ccc(OC)cc3c12	?	6µM*	-13%	?	?	-112%
O=CC1=C(c2ccccc2)Oc2ccccc2O1	?	22µM*	-5%	?	?	-94%
CCOC(=O)/C(C#N)=N/Nc1ccc(S(=O)(=O)N2CCc3ccccc32)cc1	11µM*	i	-14%	-14%	-14%	-30%
